These results are taken from PubChem BioAssay (Tox21).

Molecules are shown by their SMILES. Values joined by “and” are separate entries in the source; they are usually repeats but may differ in a detail not shown here. Equal entries are not always repeated. Results filed as inconclusive are left out. A call without a number means that no potency is given here. A structure can be active in one record and inactive in another. Active and inactive are the calls of the source. Calls follow the shape of the dose curve; as a rule, active = well fitted inhibition curve with a large enough effect in the repeat runs; inconclusive = weak or mixed curves; inactive = no such curve, though single readings can be large or run the other way.
Potency is read from the fitted curve at half-maximal effect.

This experiment can be described thus: qHTS assay to identify small molecule antagonists of the estrogen related receptor (ERR) signaling pathway from Tox21 library (AID 1224848). Also: nearly all actives have a fitted effect of over 50% in size. Conditions: ERR reporter cell line, luciferase antagonist mode, 18 h; series mostly up to 92.4 µM. An excerpt:
U.S. Tox21 Program National Center for Advancing Translational Sciences [NCATS] NIH Chemical Genomics Center [NCGC] U.S. Environmental Protection Agency [EPA] National Institutes of Environmental Health Sciences [NIEHS] National Toxicology Program [NTP] U.S. Food and Drug Administration [FDA] Tox21 Assay Overview: Estrogen related receptors (ERRs), the first orphan nuclear receptors discovered, play an important role in the control of cellular energy metabolism. ERRs are required for high-energy production in response to the environmental challenges. ERR-alpha was also identified as an adverse marker for breast cancer progression; ERR-alpha-positive tumors have a poor prognosis. To screen and to identify environmental compounds that perturb the ERR signaling pathways could provide valuable information for potential therapeutic or preventive measures in the treatment of metabolic disease. For identifying ERR antagonists, ERR cell line (provided by NTP) has been used to screen Tox21 10K library.
Tox21 Assay Protocol Summary: The ERR cells were dispensed at 2,000 cells/5 ul/well in 1536-well white plates using a Multidrop dispenser. After the assay plates were incubated at a 37 C/5% CO2 incubator for 6 hours, 23 nL of compounds dissolved in DMSO, positive and negative controls or DMSO only was transferred to the assay plate by a pin tool. The plates were incubated at 37 C for 18 hours. 4 ul/well of One-Glo reagent was added into the assay plates using a Flying Reagent Dispenser. After 30-minute incubation at room temperature, the luminescence intensity in the plates was measured using a ViewLux plate reader.
On to `CCCCOC(=O)COC(=O)c1ccccc1C(=O)OCCCC`, for which the Potency result is “inactive”.

For the compound `CN(C)P(=O)(N(C)C)N(C)C`, the Potency entry is “inactive”.

With `COP(=S)(OC)Oc1ccc(Sc2ccc(OP(=S)(OC)OC)cc2)cc1`, the Potency is 27.3 µM (active) and inactive.

On to `O=[N+]([O-])c1ccc(Cl)c([N+](=O)[O-])c1`, for which the Potency is 24.7 µM (active) and 24.3 µM (active).

As to `O=C(O)c1nn(Cc2ccc(Cl)cc2Cl)c2ccccc12`, the Potency result is “inactive”.

In the case of `O=C1C(Cl)=C(Cl)C(=O)c2ccccc21`, the Potency was 24.4 µM (active) and inactive.

Turning to `CC(C)Nc1nc(Cl)nc(NC(C)C)n1`, the Potency result was “inactive”.

For `Oc1ccc(Cl)cc1Cl`, the Potency entry is “inactive”.

For the compound `COP(=S)(OC)SCn1nnc2ccccc2c1=O`, the Potency was 53.4 µM (active) and 61.1 µM (active).

Turning to `CCCCOCC1CO1` (stereo not given), the Potency entry was “inactive”.

With `Nc1ccc2ccccc2c1`, the Potency result is “inactive”.

On to `CC(C)(c1ccc(OCC2CO2)cc1)c1ccc(OCC2CO2)cc1` (stereo not given), for which the Potency is 61.9 µM (active).

On to `Nc1ccc([N+](=O)[O-])cc1N`, for which the Potency entry is “inactive”.

For the compound `N#Cc1cccnc1`, the Potency result is “inactive”.

On to `CCCCOCCOC(C)=O`, for which the Potency entry was “inactive”.

For `O=C1CCCO1`, the Potency entry was “inactive”.

Consider `CCOP(=O)(OCC)OCC`, for which the Potency result is “inactive”.

`Cc1cc(Cl)ccc1N=CN(C)C`: the Potency result was “inactive”.

On to `CSc1nc(NC(C)C)nc(NC(C)C)n1`, for which the Potency entry was “inactive”.

With `O=C1Nc2ccc(Cl)cc2C(c2ccccc2)=NC1O` (stereo not given), the Potency entry is “inactive”.

Take `O=S(=O)(O)C(F)(F)C(F)(F)C(F)(F)C(F)(F)C(F)(F)C(F)(F)C(F)(F)C(F)(F)F`: the Potency entry is “inactive”.

Consider `O=P(OCCCl)(OCCCl)OCCCl`, for which the Potency entry is “inactive”.

Consider `CC1(C)C(C(=O)OC(C#N)c2cccc(Oc3ccccc3)c2)C1(C)C` (stereo not given), for which the Potency is 30.9 µM (active).

Turning to `CCC[CH2][Sn]([Cl])([Cl])[CH2]CCC`, the Potency is 155 nM (active) and 172 nM (active).

With `CN(C)c1ccccc1`, the Potency result is “inactive”.

On to `Brc1ccc(Br)cc1`, for which the Potency result was “inactive”.

Consider `CNC(=O)Oc1cccc2c1OC(C)(C)C2`, for which the Potency result was “inactive”.

As to `CC(C)(O)C(=O)Nc1ccc([N+](=O)[O-])c(C(F)(F)F)c1`, the Potency was 9.89 µM (active) and 17.8 µM (active).

Regarding `Cn1c(-c2ccccc2)cc(-c2ccccc2)[n+]1C`, the Potency is 17.2 µM (active) and 21.7 µM (active).

As to `Clc1cccc(Cl)c1`, the Potency result was “inactive”.

For the compound `CCC1(c2ccc(N)cc2)CCC(=O)NC1=O` (stereo not given), the Potency entry is “inactive”.

In the case of `COP(=S)(OC)Oc1ccc(S(=O)(=O)N(C)C)cc1`, the Potency result is “inactive”.

For `CCCCC(C#N)(Cn1cncn1)c1ccc(Cl)cc1` (stereo not given), the Potency was 48.4 µM (active).

Regarding `N#CC(c1ccccc1)c1ccccc1`, the Potency entry was “inactive”.

Take `OC(c1ccc(Cl)cc1)(c1cncnc1)c1ccccc1Cl` (stereo not given): the Potency was 11.1 µM (active) and 54.5 µM (active).

`COc1ccc(C=O)cc1OC`: the Potency entry is “inactive”.

`NC(=O)CN1CCCC1=O`: the Potency entry was “inactive”.

Turning to `Clc1ccc(C(Cl)(Cl)Cl)cc1`, the Potency entry was “inactive”.

In the case of `C=CC(=O)OCC(CC)(COC(=O)C=C)COC(=O)C=C`, the Potency was 15.8 µM (active) and 19.3 µM (active).

As for `CC(C)Nc1ccc(Nc2ccccc2)cc1`, the Potency was 15.3 µM (active) and 48.6 µM (active).
